Measurements reported in PubChem BioAssay (NCI).
This is part of a sample that, as a whole, favours compounds with a hit. Of some 79,000 tested, about 15% had one in any assay. Cut-off read from the data, not from the text of the source: active = growth inhibition above about 70%; inactive = the rest.

Columns and labels:
[1] = NCI Yeast Anticancer Drug Screen. Data for the rad50 strain (AID 155);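 note: 0% = growth of vehicle-only cultures of the same strain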; conditions: S. cerevisiae rad50 strain growth inhibition; at 50.0 µM; hits give high values
In short: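 Readout: growth inhibition relative to vehicle-treated cultures. Compound exposure was carried out in a genetically defined yeast strain deficient in DNA damage repair.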

[2] = NCI Yeast Anticancer Drug Screen. Data for the mec2-1 strain (AID 157); conditions: S. cerevisiae mec2-1 strain, at 50.0 µM, hits give high values
In short: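 Yeast mec2-1 mutant treated with compound. Readout: growth inhibition vs vehicle controls.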

[3] = NCI Yeast Anticancer Drug Screen. Data for the sgs1 mgt1 strain (AID 161);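 note: 0% = growth of cultures given vehicle only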; conditions: S. cerevisiae sgs1 mgt1 strain, at 50.0 µM, hits give high values
In short: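 Genetically altered yeast, compound exposure, growth inhibition relative to vehicle.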

[4] = NCI Yeast Anticancer Drug Screen. Data for the cln2 rad14 strain (AID 165);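 note: 0% = growth equal to vehicle treated cultures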; conditions: S. cerevisiae cln2 rad14 strain, at 50.0 µM, hits give high values
In short: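 cln2 rad14 yeast strain; compound exposure; growth inhibition read vs vehicle controls.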

[5] = NCI Yeast Anticancer Drug Screen. Data for the bub3 strain (AID 167); conditions: S. cerevisiae bub3 mutant strain, at 50.0 µM, hits give high values
In short: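 Readout: yeast growth inhibition, expressed relative to vehicle-only wells. The test organism is a mutant strain from a panel with lesions in DNA repair or checkpoint genes.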

[6] = NCI Yeast Anticancer Drug Screen. Data for the mlh1 rad18 strain (AID 175); conditions: S. cerevisiae mlh1 rad18 strain growth inhibition; at 50.0 µM; hits give high values
In short: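 Yeast w/ defined DNA-repair lesions; compound exposure; growth vs vehicle controls → % inhibition.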

Measured: growth inhibition

CC(C)CC(C)(O)C(N)=O (configuration not stated)
inactive: [1] -5.15% | [2] -7.55% | [3] -29% | [4] -21.8% | [5] 0.35% | [6] -4.95%

O=S(=O)(SC1=NCCN1)c1cccc2ccccc12
inactive: [1] 3% | [2] 3.5% | [3] 20.1% | [4] 30% | [5] -3% | [6] 8.45%

NCCCCC(N)C(=O)NCCNc1ccc(NCCNC(=O)C(N)CCCCN)c2c1C(=O)c1ccccc1C2=O (configuration not stated)
inactive: [1] 11.5% | [2] 7.4% | [3] 1.45% | [4] -4.85% | [5] -21.5% | [6] -19.1%

COc1cc([N+](=O)[O-])c2ncccc2c1
inactive: [1] -15.9% | [2] -16% | [3] -7.6% | [4] 6.9% | [5] -3.1% | [6] 18.1%

CCCCCCC(=O)c1ccco1
inactive: [1] 2.4% | [2] -18.6% | [3] -1.05% | [4] 14.9% | [5] -1.75% | [6] -11.8%

CCOC(=O)C(C#N)S(C)(=O)=O (configuration not stated)
inactive: [1] 4.55% | [2] -6.55% | [3] 1.9% | [4] -35.3% | [5] -12.1% | [6] -1.6%

Cc1ccccc1NC(=O)Oc1ccc2c(C)cc(=O)oc2c1
inactive: [1] -3% | [2] 12.2% | [3] 14.4% | [4] -17.2% | [5] 14.3% | [6] 24.9%

COc1ccc(CN2CCCN(Cc3ccc(OC)cc3OC)C2c2ccc(N(C)C)cc2)c(OC)c1
inactive: [1] 39.9% | [2] 14.5% | [3] 21.1% | [4] 3.6% | [5] 15.7% | [6] 12.1%

O=C(O)CCc1nc[nH]c1[N+](=O)[O-]
inactive: [1] -33.3% | [2] -10.6% | [3] -7.55% | [4] -44.9% | [5] 11.1% | [6] 8.1%

O=C(/C=N/O)Nc1ccccc1I
inactive: [1] 3.95% | [2] -9.95% | [3] 20.4% | [4] 16.6% | [5] 18.1% | [6] -3.5%

CC(C)([NH-])C[NH-].O=C(O)CCO.[Pt+2]
inactive: [1] 27.8% | [2] -8.8% | [3] -2.8% | [4] 17.6% | [5] 8.65% | [6] 14.2%

COC(=O)C1=NC(=S)N=C(C(=O)OC)C1(C)C(=O)c1ccc(Cl)cc1
inactive: [1] -2.55% | [2] 2.65% | [3] -14.9% | [4] 17.2% | [5] 2.75% | [6] 4.35%

CCOc1c(N=Nc2ccc(OC)cc2)c(C)nn1C(N)=S
inactive: [1] -12.5% | [2] -1.5% | [3] 2.85% | [4] -48.7% | [5] 9.75% | [6] 15.2%

CC1=N/C(=C/c2ccccc2)C(=O)O1
inactive: [1] 7.6% | [2] 0.75% | [3] 11.6% | [4] -26.7% | [5] 12.5% | [6] 10%

CC12CCC(CC1=O)C2(C)CCC(N)=O (configuration not stated)
inactive: [1] -1.55% | [2] -12% | [3] 18.2% | [4] -11.7% | [5] -17.9% | [6] -8.8%

O=C1CCCc2c(O)ccc(O)c21
inactive: [1] 5.2% | [2] 2.8% | [3] -2.6% | [4] 11.4% | [5] 8.15% | [6] 28.4%

COC(=O)Nc1nc2ccccc2n1-c1ccccc1
inactive: [1] 18.9% | [2] 2.85% | [3] 10.6% | [4] 14.2% | [5] 16.4% | [6] 17.5%

O=C(N/N=C\c1ccc(Cl)cc1Cl)c1ccccc1S
inactive: [1] -59.4% | [2] 6.45% | [3] -4.55% | [4] -0.2% | [5] -13.2% | [6] 5%

CC1OC(OC2C(O)C(OCCc3ccc(O)c(O)c3)OC(CO)C2OC(=O)/C=C/c2ccc(O)c(O)c2)C(O)C(O)C1O (configuration not stated)
inactive: [1] 4.75% | [2] -9.8% | [3] -3% | [4] 8.25% | [5] -2.7% | [6] 20.8%

O=C1/C(=C/c2ccccc2)CN(C(=O)Oc2ccccc2)C/C1=C\c1ccccc1
inactive: [1] -21% | [2] -15.2% | [3] -12.9% | [4] 10.3% | [5] -7.05% | [6] -13.8%

CCN(CC)C(=O)Cc1[nH][nH]c(=O)c1C(=O)N(CC)CC
inactive: [1] -31.9% | [2] 2.45% | [3] -42.9% | [4] -7.6% | [5] -28.6% | [6] -41.3%

CC(=O)C(C(C)=O)C(c1ccccn1)C(C(C)=O)C(C)=O
inactive: [1] -6.7% | [2] -0.65% | [3] -4.05% | [4] -0.65% | [5] 6.8% | [6] -6.45%

O=[N+]([O-])c1ccc(F)c(Cl)c1F
inactive: [1] 15.8% | [2] -6.65% | [3] -2.15% | [4] -20.9% | [5] -12.7% | [6] -3.45%

CC(C)CCOCC(O)CNCCN (configuration not stated)
inactive: [1] 12.6% | [2] 2.5% | [3] -14.7% | [4] 5.1% | [5] -1% | [6] 12.3%

OC(C1=NNC(C(O)c2ccccc2)=NN1)c1ccccc1 (configuration not stated)
inactive: [1] -29% | [2] 4.7% | [3] 22% | [4] -20.4% | [5] -2.45% | [6] 5.8%

N#Cc1nc(-c2ccccc2)c(-c2ccccc2)nc1C#N
inactive: [1] 3.15% | [2] 9.8% | [3] 0.6% | [4] -7.05% | [5] 13.9% | [6] -0.6%

O=C(Nc1ccc(Cl)c(Cl)c1)C(=O)C(C(=O)c1ccccc1-c1ccccc1)C1OC(=O)c2ccccc21 (configuration not stated)
inactive: [1] 20.2% | [2] -0.45% | [3] 5.85% | [4] -50.5% | [5] 4.85% | [6] -8.9%

CNCCCC1c2ccccc2C=Cc2ccccc21
inactive: [1] 5.5% | [2] 2.9% | [3] 12.8% | [4] -1.7% | [5] 0.15% | [6] 11.8%

NNC(=O)c1ccc[n+](CCc2ccccc2)c1
inactive: [1] -1.25% | [2] -8.55% | [3] -34% | [4] -34% | [5] -30.4% | [6] -5.5%

O=S1(=O)CS(=O)(=O)OCCCCO1
inactive: [1] 10.2% | [2] -5.75% | [3] 4.9% | [4] 13.3% | [5] -9.05% | [6] 7.85%

CCOC(=O)CC(=O)CC
inactive: [1] 8.5% | [2] -16.6% | [3] -18.8% | [4] 7.55% | [5] -6.45% | [6] 3.25%

CC(=O)CCCC(=O)O
inactive: [1] 10.5% | [2] 1.25% | [3] -24.5% | [4] -11.9% | [5] 0.45% | [6] 10.2%

CSC1NC(c2ccccc2)=C(C#N)C(=O)N1C1OCC(OC(C)=O)C(OC(C)=O)C1OC(C)=O (configuration not stated)
inactive: [1] -9.1% | [2] -15.6% | [3] -39.2% | [4] 4.75% | [5] 3.4% | [6] -1.5%

Cc1ccc(N=CC=C2C=CN(O)C=C2)nc1
inactive: [1] -8% | [2] -10.9% | [3] -0.85% | [4] -19.2% | [5] -19.1% | [6] -10.5%

CC(=O)CC(O)(C(F)(F)Cl)C(F)(Cl)Cl (configuration not stated)
inactive: [1] -35.5% | [2] -47.7% | [3] -42.8% | [4] 0.2% | [5] -30.1% | [6] -35.8%

CCOC1CCC=CO1 (configuration not stated)
inactive: [1] -9.65% | [2] 3.7% | [3] 39% | [4] 28.7% | [5] -21.9% | [6] 39.6%

CCCCCCCCc1cc(CN(C)C)c(O)c(C(C)(C)CC(C)(C)C)c1
inactive: [1] -13.7% | [2] 2.35% | [3] 27.3% | [4] 16.7% | [5] 16% | [6] 8.3%

CNC(=O)OCc1c(COC(=O)NC)c(-c2ccc(C(C)(C)C)cc2)n(C)c1C
inactive: [1] 3.45% | [2] 12.9% | [3] 5.5% | [4] -2.75% | [5] 15.8% | [6] 22.1%

COc1ccc2c(c1OC)CN1CCc3cc4c(cc3C1=C2)OCO4
inactive: [1] 15.9% | [2] -3.95% | [3] -9.95% | [4] 2.35% | [5] 8.15% | [6] 12.9%

CCN(CC)CCCNC(Cc1ccccc1)c1ccc(OC)cc1 (configuration not stated)
inactive: [1] -1.85% | [2] -7.45% | [3] -4.05% | [4] 9.05% | [5] -17.6% | [6] -19.8%

Cc1cc2sc(C)[n+](CCCOS(=O)(=O)[O-])c2cc1C
inactive: [1] -22.6% | [2] -23.9% | [3] -40% | [4] 36.3% | [5] -0.95% | [6] -35.9%

Cn1c(/N=C(/N)N=C(N)N)cc(=O)n(C)c1=O
inactive: [1] 12.8% | [2] 5.45% | [3] 20.3% | [4] 34.7% | [5] 29.6% | [6] 21.8%
